About 7,900 targets were measured; listed, in parts, are those with a hit and a random draw of the rest. About 0.6% of all pairs of compound and target were hits.
Columns and labels:
Experiment in all cases: log2 fold change, soluble protein after heating vs DMSO (PISA); higher = thermal stabilisation; K562 cells, 10 uM, 30 min; active = over 0.2 and 3.5 SD of the protein, either way, in both replicates (recomputed)
saracatinib = compound: CN1CCN(CCOc2cc(OC3CCOCC3)c3c(Nc4c(Cl)ccc5c4OCO5)ncnc3c2)CC1 [saracatinib]
Procedure, shortened: (§1)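 K562 cells at 2×10^6 cells/mL were exposed to 10 μM compound for 30 min, then aliquots were heated for 3 min across 48°C-58°C, pooled, and extracted in PBS containing 0.5% NP-40 at 4°C. The supernatant after 21,000xg for 90 min was taken as soluble protein and measured by TMTpro 16plex LC-MS/MS with channel sums equalised. Thermal stability is reported relative to control samples, with values from duplicates. Fold changes are given on a log2 scale.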

sotrastaurin = compound: CN1CCN(c2nc(C3=C(c4c[nH]c5ccccc45)C(=O)NC3=O)c3ccccc3n2)CC1 [sotrastaurin]
Procedure, shortened: as §1

alvocidib = compound: CN1CC[C@H](c2c(O)cc(O)c3c(=O)cc(-c4ccccc4Cl)oc23)[C@H](O)C1 [alvocidib]
Procedure, shortened: as §1

Tubastatin A = compound: CN1CCc2c(c3ccccc3n2Cc2ccc(C(=O)NO)cc2)C1 [Tubastatin A]
Procedure, shortened: as §1

[1] = compound: CNC(=O)C1=CC=CC=C1NC2=NC(=NC=C2Cl)NC3=C(C=C(C=C3)N4CCOCC4)OC
Procedure, shortened: as §1

defactinib = compound: CNC(=O)c1ccc(Nc2ncc(C(F)(F)F)c(NCc3nccnc3N(C)S(C)(=O)=O)n2)cc1 [defactinib]
Procedure, shortened: as §1

rucaparib = compound: CNCc1ccc(-c2[nH]c3cc(F)cc4c3c2CCNC4=O)cc1 [rucaparib]
Procedure, shortened: as §1

[2] = compound: CNc1nc(-c2ccc3c(N)n[nH]c3c2)cc(N2C[C@@H](C(=O)NC3CCCCC3)CC[C@H]2C)n1
Procedure, shortened: as §1

encorafenib = compound: COC(=O)N[C@@H](C)CNc1nccc(-c2cn(C(C)C)nc2-c2cc(Cl)cc(NS(C)(=O)=O)c2F)n1 [encorafenib]
Procedure, shortened: as §1

[3] = compound: COC(=O)[C@H](CCSC)NC(=O)C1=C(C=C(C=C1)NC[C@H](CS)N)C2=CC=CC=C2
Procedure, shortened: as §1

filanesib = compound: CON(C)C(=O)N1N=C(c2cc(F)ccc2F)S[C@@]1(CCCN)c1ccccc1 [filanesib]
Procedure, shortened: as §1

zotarolimus = compound: CO[C@H]1C[C@@H]2CC[C@@H](C)[C@@](O)(O2)C(=O)C(=O)N2CCCC[C@H]2C(=O)O[C@H]([C@H](C)C[C@@H]2CC[C@H](n3cnnn3)[C@H](OC)C2)CC(=O)[C@H](C)/C=C(\C)[C@@H](O)[C@@H](OC)C(=O)[C@H](C)C[C@H](C)/C=C/C=C/C=C/1C [zotarolimus]
Procedure, shortened: as §1

idasanutlin = compound: COc1cc(C(=O)O)ccc1NC(=O)[C@@H]1N[C@@H](CC(C)(C)C)[C@](C#N)(c2ccc(Cl)cc2F)[C@H]1c1cccc(Cl)c1F [idasanutlin]
Procedure, shortened: as §1

alisertib = compound: COc1cc(Nc2ncc3c(n2)-c2ccc(Cl)cc2C(c2c(F)cccc2OC)=NC3)ccc1C(=O)O [alisertib]
Procedure, shortened: as §1

[4] = compound: COc1cc2nc(-c3cc(F)ccc3O)nc(N[C@@H]3CNC[C@H]3C(C)(C)O)c2cc1OC
Procedure, shortened: as §1

gefitinib = compound: COc1cc2ncnc(Nc3ccc(F)c(Cl)c3)c2cc1OCCCN1CCOCC1 [gefitinib]
Procedure, shortened: as §1

[5] = compound: COc1cccc2cc(-c3nc([C@H]4CC[C@H](C(=O)O)CC4)n4ncnc(N)c34)[nH]c12
Procedure, shortened: as §1

lapatinib = compound: CS(=O)(=O)CCNCc1ccc(-c2ccc3ncnc(Nc4ccc(OCc5cccc(F)c5)c(Cl)c4)c3c2)o1 [lapatinib]
Procedure, shortened: as §1

pictilisib = compound: CS(=O)(=O)N1CCN(Cc2cc3nc(-c4cccc5[nH]ncc45)nc(N4CCOCC4)c3s2)CC1 [pictilisib]
Procedure, shortened: as §1

[6] = compound: COC1=CC=C(C=C1)CN2C=CC3=C2C=C(C=C3)C(=O)NO
Procedure, shortened: as §1

Measured: log2 fold change

BRD4 (UniProt O60885)
inactive: saracatinib 0.047 | sotrastaurin -0.149 | alvocidib -0.044 | Tubastatin A -0.156 | [1] 0.065 | defactinib -0.051 | rucaparib -0.073 | [2] 0.204 | encorafenib 0.01 | [3] -0.002 | filanesib -0.068 | zotarolimus -0.253 | idasanutlin -0.001 | alisertib -0.064 | [4] 0.078 | gefitinib 0.152 | [5] -0.003 | lapatinib -0.039 | pictilisib 0.161

ALDH9A1 (UniProt P49189)
inactive: saracatinib 0.005 | sotrastaurin 0.032 | alvocidib -0.088 | Tubastatin A -0.019 | [1] 0.016 | defactinib -0.008 | rucaparib -0.014 | [2] -0.041 | encorafenib 0.023 | [3] -0.058 | filanesib -0.149 | zotarolimus -0.164 | idasanutlin -0.073 | alisertib -0.091 | [4] 0.038 | gefitinib 0.039 | [5] 0.081 | lapatinib -0.037 | pictilisib -0.124

ADD3 isoform 2 (UniProt Q9UEY8)
inactive: saracatinib -0.112 | sotrastaurin 0.014 | alvocidib -0.166 | Tubastatin A 0.058 | defactinib -0.025 | rucaparib -0.036 | [2] -0.172 | encorafenib -0.166 | [3] -0.025 | [6] -0.022 | filanesib -0.025 | zotarolimus 0.186 | idasanutlin -0.276 | alisertib -0.042 | [4] 0.094 | [5] -0.003 | lapatinib -0.028 | pictilisib 0.125

BRD8 isoform 2 (UniProt Q9H0E9)
Sequence of UniProt Q9H0E9 (Q9H0E9 whole entry, looked up): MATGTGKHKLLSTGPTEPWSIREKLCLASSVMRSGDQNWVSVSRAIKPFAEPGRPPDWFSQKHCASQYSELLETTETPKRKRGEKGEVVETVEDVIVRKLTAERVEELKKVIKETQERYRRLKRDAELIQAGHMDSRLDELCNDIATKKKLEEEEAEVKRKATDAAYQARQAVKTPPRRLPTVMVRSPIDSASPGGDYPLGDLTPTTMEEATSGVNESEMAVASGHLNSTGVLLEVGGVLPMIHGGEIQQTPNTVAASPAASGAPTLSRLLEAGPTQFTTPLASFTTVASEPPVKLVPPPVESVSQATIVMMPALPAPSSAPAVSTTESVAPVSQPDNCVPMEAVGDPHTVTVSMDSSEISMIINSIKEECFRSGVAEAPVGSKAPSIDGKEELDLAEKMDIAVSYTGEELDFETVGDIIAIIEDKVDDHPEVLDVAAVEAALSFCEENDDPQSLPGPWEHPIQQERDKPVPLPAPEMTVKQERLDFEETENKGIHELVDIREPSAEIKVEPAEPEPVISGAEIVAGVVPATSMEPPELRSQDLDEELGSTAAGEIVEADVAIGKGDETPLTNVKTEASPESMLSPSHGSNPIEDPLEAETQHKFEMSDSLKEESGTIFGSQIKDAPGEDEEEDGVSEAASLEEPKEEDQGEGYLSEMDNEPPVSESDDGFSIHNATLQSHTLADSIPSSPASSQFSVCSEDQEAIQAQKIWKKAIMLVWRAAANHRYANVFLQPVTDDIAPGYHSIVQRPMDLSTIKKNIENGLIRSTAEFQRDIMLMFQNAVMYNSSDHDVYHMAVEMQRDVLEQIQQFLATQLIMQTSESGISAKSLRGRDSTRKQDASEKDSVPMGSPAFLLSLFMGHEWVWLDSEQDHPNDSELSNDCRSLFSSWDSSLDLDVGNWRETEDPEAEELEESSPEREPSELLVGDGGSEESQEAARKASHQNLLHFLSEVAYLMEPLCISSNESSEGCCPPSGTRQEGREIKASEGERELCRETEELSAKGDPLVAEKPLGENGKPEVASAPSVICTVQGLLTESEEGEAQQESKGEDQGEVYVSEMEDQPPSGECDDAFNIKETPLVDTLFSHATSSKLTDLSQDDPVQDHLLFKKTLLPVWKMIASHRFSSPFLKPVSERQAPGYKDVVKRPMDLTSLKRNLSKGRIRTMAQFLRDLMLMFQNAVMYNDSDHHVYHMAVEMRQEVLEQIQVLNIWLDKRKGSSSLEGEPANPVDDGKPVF
inactive: saracatinib -0.06 | sotrastaurin 0.058 | alvocidib 0.012 | Tubastatin A -0.296 | [1] 0 | defactinib -0.064 | rucaparib -0.015 | [2] -0.021 | encorafenib 0.028 | [3] 0.145 | [6] -0.201 | filanesib 0.042 | zotarolimus 0.027 | idasanutlin -0.027 | [4] -0.113 | lapatinib 0.019 | pictilisib 0.06

ABCC5 (UniProt O15440)
Sequence of UniProt O15440 (O15440 whole entry, looked up): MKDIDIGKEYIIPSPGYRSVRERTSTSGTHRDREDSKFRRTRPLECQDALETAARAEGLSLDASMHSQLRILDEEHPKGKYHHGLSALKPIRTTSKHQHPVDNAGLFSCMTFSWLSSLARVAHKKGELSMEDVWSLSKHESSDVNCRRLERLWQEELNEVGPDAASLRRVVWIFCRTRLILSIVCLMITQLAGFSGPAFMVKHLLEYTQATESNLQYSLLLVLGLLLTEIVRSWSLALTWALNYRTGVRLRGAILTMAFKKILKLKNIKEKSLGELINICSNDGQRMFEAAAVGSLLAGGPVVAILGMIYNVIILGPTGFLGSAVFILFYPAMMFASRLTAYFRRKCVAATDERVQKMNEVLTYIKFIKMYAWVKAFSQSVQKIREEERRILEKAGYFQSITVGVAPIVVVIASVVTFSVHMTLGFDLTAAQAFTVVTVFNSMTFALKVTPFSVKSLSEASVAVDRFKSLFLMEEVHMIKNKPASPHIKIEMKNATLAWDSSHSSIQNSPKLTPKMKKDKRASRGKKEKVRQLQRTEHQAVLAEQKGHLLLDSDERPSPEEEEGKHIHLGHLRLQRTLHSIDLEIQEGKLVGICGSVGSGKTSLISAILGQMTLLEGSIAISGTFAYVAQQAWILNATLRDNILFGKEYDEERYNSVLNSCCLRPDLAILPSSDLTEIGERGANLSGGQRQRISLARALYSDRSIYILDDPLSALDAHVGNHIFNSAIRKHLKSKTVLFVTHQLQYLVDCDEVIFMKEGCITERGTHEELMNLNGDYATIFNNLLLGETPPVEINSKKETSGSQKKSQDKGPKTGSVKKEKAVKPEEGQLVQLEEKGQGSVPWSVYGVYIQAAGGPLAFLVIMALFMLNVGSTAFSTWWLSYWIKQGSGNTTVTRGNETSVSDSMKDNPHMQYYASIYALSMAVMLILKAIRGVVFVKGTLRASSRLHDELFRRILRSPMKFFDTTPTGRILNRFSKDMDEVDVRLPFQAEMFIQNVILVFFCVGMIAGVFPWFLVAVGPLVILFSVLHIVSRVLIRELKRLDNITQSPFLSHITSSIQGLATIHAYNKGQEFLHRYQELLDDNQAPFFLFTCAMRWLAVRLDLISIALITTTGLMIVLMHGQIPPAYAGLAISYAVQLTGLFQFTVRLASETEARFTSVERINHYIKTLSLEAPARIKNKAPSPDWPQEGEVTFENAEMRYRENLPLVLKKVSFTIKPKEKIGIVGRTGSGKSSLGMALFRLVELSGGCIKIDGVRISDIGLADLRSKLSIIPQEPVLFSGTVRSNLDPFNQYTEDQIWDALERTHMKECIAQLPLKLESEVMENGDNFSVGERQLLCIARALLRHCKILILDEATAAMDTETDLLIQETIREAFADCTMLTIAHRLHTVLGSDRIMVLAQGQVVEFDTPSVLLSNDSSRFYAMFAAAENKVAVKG
inactive: saracatinib 0.107 | sotrastaurin -0.028 | alvocidib 0.007 | Tubastatin A 0.002 | [1] -0.02 | defactinib 0.019 | rucaparib 0.116 | [2] -0.003 | encorafenib -0.039 | [3] 0.026 | [6] -0.026 | filanesib 0.001 | zotarolimus -0.02 | idasanutlin 0.017 | alisertib -0.026 | [4] 0.053 | gefitinib 0.089 | [5] -0.05 | lapatinib 0 | pictilisib -0.037

BRD2 isoform 2 (UniProt P25440)
inactive: saracatinib 0 | sotrastaurin -0.172 | alvocidib -0.111 | Tubastatin A -0.37 | [1] 0.146 | defactinib -0.125 | [2] 0.255 | [3] -0.074 | [6] -0.174 | filanesib -0.11 | zotarolimus -0.361 | idasanutlin 0.072 | [4] 0.214 | lapatinib 0.005 | pictilisib 0.016

BLVRB (UniProt P30043)
Sequence of UniProt P30043 (P30043 whole entry, looked up): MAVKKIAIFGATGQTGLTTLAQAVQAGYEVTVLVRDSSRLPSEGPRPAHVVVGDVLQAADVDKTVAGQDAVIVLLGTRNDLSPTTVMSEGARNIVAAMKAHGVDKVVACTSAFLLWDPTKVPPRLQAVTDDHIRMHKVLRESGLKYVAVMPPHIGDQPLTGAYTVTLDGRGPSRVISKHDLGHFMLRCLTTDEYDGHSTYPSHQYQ
inactive: saracatinib 0.101 | sotrastaurin -0.047 | alvocidib -0.083 | Tubastatin A -0.002 | [1] 0.058 | defactinib -0.045 | rucaparib 0.043 | [2] 0.061 | encorafenib -0.007 | [3] -0.003 | [6] 0.113 | filanesib -0.073 | zotarolimus 0.024 | idasanutlin -0.045 | alisertib -0.07 | [4] 0.045 | gefitinib 0.061 | [5] 0.015 | lapatinib 0.071 | pictilisib 0.037

ANP32E (UniProt Q9BTT0)
inactive: saracatinib 0.006 | sotrastaurin -0.105 | alvocidib -0.109 | Tubastatin A 0.052 | [1] 0.041 | defactinib -0.239 | rucaparib -0.108 | [2] -0.06 | encorafenib 0.159 | [3] -0.022 | [6] 0.027 | filanesib 0.011 | zotarolimus 0.066 | idasanutlin 0.061 | alisertib 0.045 | [4] -0.039 | gefitinib 0.021 | [5] -0.027 | lapatinib -0.011 | pictilisib 0.06

ATAD3B (UniProt Q5T9A4)
inactive: saracatinib -0.047 | sotrastaurin -0.101 | alvocidib 0.091 | Tubastatin A -0.009 | [1] -0.084 | defactinib 0.096 | rucaparib 0.25 | [2] 0 | encorafenib 0.125 | [3] 0.033 | [6] -0.035 | filanesib 0.089 | zotarolimus -0.064 | idasanutlin 0.081 | alisertib 0.193 | [4] -0.138 | gefitinib -0.134 | [5] -0.136 | lapatinib -0.047 | pictilisib -0.161

AARS2 (UniProt Q5JTZ9)
inactive: saracatinib 0 | sotrastaurin -0.05 | alvocidib -0.1 | Tubastatin A -0.096 | [1] -0.019 | defactinib -0.027 | rucaparib 0.008 | [2] 0.004 | encorafenib 0 | [3] -0.017 | [6] -0.053 | filanesib -0.159 | zotarolimus 0.029 | idasanutlin -0.107 | alisertib 0.016 | [4] -0.012 | gefitinib -0.002 | [5] 0.047 | lapatinib -0.005 | pictilisib 0.06

ACP1 isoform 2 (UniProt P24666)
Sequence of UniProt P24666 (P24666 whole entry, looked up): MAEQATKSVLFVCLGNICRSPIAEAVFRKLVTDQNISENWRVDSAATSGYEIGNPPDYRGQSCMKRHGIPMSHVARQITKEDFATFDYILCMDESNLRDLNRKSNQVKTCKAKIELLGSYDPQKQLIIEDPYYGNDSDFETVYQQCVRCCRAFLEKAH
inactive: saracatinib -0.175 | sotrastaurin -0.11 | alvocidib 0.013 | Tubastatin A 0.111 | [1] 0.038 | defactinib -0.047 | rucaparib 0.019 | [2] 0.059 | encorafenib 0.064 | [3] 0.024 | [6] 0.029 | filanesib 0.095 | zotarolimus 0.009 | idasanutlin 0.028 | alisertib 0.094 | [4] 0.036 | gefitinib 0.045 | [5] -0.077 | lapatinib 0.014 | pictilisib 0.055

AGPAT5 (UniProt Q9NUQ2)
Sequence of UniProt Q9NUQ2 (Q9NUQ2 whole entry, looked up): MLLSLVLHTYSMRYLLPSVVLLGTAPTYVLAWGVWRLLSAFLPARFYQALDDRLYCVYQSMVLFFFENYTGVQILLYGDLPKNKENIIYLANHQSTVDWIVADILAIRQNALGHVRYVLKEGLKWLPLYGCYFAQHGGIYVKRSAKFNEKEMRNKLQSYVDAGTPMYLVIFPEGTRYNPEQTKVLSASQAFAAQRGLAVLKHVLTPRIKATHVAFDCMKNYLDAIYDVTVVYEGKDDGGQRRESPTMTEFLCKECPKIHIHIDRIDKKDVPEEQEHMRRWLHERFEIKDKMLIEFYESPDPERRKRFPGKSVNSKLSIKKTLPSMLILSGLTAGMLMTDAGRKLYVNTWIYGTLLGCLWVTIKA
inactive: saracatinib 0.016 | sotrastaurin 0.08 | alvocidib -0.085 | Tubastatin A -0.075 | [1] -0.021 | defactinib 0.011 | rucaparib 0.012 | [2] 0.083 | encorafenib -0.011 | [3] -0.019 | [6] -0.043 | filanesib -0.153 | zotarolimus 0 | idasanutlin -0.044 | alisertib 0.113 | [4] -0.111 | gefitinib 0.018 | [5] 0.071 | lapatinib 0.119 | pictilisib 0.062

BRIP1 (UniProt Q9BX63)
inactive: saracatinib -0.034 | sotrastaurin -0.016 | alvocidib -0.067 | Tubastatin A -0.089 | [1] 0.001 | defactinib 0.083 | rucaparib -0.068 | [2] -0.088 | encorafenib -0.003 | [3] 0.018 | [6] 0.072 | filanesib 0.098 | zotarolimus 0.061 | idasanutlin -0.14 | [4] 0.126 | gefitinib 0.047 | lapatinib 0.003 | pictilisib 0.067

BCCIP isoform 2 (UniProt Q9P287)
inactive: saracatinib -0.004 | sotrastaurin -0.044 | alvocidib 0.031 | Tubastatin A -0.036 | [1] 0.013 | defactinib -0.019 | rucaparib 0.087 | [2] -0.005 | encorafenib 0.037 | [3] -0.024 | [6] -0.059 | filanesib 0.05 | zotarolimus -0.002 | idasanutlin -0.021 | alisertib 0.024 | [4] 0.021 | gefitinib 0 | [5] 0.026 | lapatinib -0.007 | pictilisib -0.021

ABCA3 (UniProt Q99758)
Sequence of UniProt Q99758 (Q99758 whole entry, looked up): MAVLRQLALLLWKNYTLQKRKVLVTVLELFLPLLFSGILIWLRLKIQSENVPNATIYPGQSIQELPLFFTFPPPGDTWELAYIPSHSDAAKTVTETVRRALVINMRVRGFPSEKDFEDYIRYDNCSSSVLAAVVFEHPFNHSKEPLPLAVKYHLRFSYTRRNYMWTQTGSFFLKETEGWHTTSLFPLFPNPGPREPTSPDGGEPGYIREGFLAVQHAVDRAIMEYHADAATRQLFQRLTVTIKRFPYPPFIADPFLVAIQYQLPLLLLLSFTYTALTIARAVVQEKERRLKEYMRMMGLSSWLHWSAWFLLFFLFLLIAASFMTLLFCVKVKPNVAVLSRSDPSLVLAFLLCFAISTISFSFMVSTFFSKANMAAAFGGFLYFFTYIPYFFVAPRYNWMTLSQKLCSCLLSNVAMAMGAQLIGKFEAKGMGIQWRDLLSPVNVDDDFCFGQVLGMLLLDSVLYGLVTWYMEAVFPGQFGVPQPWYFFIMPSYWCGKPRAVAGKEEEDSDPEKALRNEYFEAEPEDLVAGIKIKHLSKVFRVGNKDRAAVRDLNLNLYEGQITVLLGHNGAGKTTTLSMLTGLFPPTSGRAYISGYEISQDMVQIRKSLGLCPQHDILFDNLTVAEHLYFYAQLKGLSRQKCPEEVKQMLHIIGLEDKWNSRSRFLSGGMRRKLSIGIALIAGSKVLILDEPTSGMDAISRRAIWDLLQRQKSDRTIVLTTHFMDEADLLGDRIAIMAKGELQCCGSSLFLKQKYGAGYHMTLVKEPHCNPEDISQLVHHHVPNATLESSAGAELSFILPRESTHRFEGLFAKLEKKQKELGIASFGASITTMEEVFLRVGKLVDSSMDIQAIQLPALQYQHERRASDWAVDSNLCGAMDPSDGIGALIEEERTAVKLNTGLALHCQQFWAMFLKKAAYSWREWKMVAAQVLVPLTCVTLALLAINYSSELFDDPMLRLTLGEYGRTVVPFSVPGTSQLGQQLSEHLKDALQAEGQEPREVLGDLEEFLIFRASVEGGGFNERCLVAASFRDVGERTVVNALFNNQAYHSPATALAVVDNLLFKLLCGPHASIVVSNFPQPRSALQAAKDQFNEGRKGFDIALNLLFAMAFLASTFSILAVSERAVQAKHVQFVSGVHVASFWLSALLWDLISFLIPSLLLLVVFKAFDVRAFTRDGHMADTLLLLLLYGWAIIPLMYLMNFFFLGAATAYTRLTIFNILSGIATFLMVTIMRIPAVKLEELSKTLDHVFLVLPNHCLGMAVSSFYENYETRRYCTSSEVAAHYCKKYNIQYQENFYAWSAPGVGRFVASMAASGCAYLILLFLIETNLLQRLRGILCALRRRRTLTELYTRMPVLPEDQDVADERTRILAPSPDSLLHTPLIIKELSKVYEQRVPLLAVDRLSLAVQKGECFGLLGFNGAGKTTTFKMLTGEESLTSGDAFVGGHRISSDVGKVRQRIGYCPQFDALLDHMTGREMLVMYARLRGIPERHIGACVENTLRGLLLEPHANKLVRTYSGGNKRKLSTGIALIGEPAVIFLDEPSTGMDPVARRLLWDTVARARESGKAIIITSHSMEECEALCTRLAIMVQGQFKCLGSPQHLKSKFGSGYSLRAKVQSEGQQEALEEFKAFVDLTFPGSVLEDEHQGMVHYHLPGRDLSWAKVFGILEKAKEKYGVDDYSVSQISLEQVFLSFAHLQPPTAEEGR
inactive: saracatinib 0.009 | sotrastaurin 0.121 | alvocidib 0.047 | Tubastatin A -0.05 | [1] 0.065 | defactinib 0.108 | rucaparib 0.11 | [2] 0.011 | encorafenib 0.192 | [3] -0.039 | [6] -0.044 | filanesib 0.062 | zotarolimus 0.03 | idasanutlin -0.021 | [4] 0.147 | lapatinib -0.084 | pictilisib 0.01

ADAM15 (UniProt Q13444)
inactive: saracatinib -0.241 | sotrastaurin -0.034 | alvocidib -0.091 | Tubastatin A 0.065 | [1] -0.211 | defactinib -0.04 | [2] 0.073 | [3] 0.056 | [6] -0.159 | filanesib 0.065 | zotarolimus -0.206 | idasanutlin -0.083 | [4] 0.078 | gefitinib -0.029 | lapatinib 0 | pictilisib -0.045

— the supplement of paper PMC10849652
